High-throughput results (PubChem)
Compounds with a hit are over-represented: about 1.1% of the library has one in this group of screens.
S1P4 agonist – agonists of human S1P4 receptor | O95977 | S1P4-expressing cell line, agonist reporter assay | activation, % at 4.98 µM | 220,000 tested, 0.35% active; in the data active = activation above about 11%
S1P3 antagonist – blocks the human S1P3 receptor. Q99500. CHO S1P3 NFAT-BLA reporter, FRET fluorescence, antagonist mode. inhibition, % at 4.98 µM. 170,000 tested, 0.27% active. AID 485;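 active = inhibition above the plate cutoff, the mean inhibition of test wells on that plate plus 3 SD, cut at about 28% in these data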;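 also: cells challenged with S1P at its EC80 of 0.8 µM; blue over green emission ratio from cleaved BLA substrate after 4 h stimulation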
p97 inhibitor – human p97 ATPase inhibition | recombinant p97 ATPase, Kinase-Glo ATP luminescence, 3 h | inhibition, % at 8 µM | 220,000 tested, 0.42% active; in the data active = inhibition above about 15%
SUMO HTRF inh – SUMOylation inhibition; P63279; HTRF SUMOylation assay, SAE1/SAE2 + UBC9, in vitro; inhibition, % at 35 µM; 290,000 tested, 0.36% active; AID 2006; in the data active = inhibition above about 50%, passing the limit was not always enough
Target sequence (P63279 whole entry, looked up): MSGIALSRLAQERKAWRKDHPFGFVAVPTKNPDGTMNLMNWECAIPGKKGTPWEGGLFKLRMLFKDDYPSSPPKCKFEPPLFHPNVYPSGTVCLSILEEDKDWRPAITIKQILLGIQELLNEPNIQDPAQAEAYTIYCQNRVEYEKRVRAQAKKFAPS
Redox H2O2 prof – compounds producing H2O2 with reducing agent – biochemical, NIH compound library profiling, artefact control for MLSCN library redox annotation, primary screen; DTT-dependent redox cycling H2O2, phenol red/HRP absorbance; 100% = 100 µM peroxide control, 0% = buffer; activation, % at 10 µM; 200,000 tested, 0.03% active;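 active = activation of at least 50% relative to the plate's high and low controls in the primary single-dose screen; inactive = activation below 50%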;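 also: compound incubated with DTT at 0.8 mM final as the reducing agent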
S1P4 antag – human S1P4 receptor antagonism; O95977; S1P4-expressing cells, antagonist mode, reporter read-out; inhibition, % at 4.98 µM; 220,000 tested, 0.26% active; AID 1510; in the data active = inhibition above about 29%
S1P4 agonist cf – human S1P4 agonism, confirmation. AID 1523. 740 tested, 7% active. shares compounds with S1P4 agonist. S1P4 agonist cell-based reporter assay. activation, % at 4.98 µM; in the data active = activation above about 12%
S1P1 ag – human S1P1 agonism as S1P4 agonist counter-screen; shares compounds with S1P4 agonist; S1P1 agonist cell-based assay, activation; activation, % at 4.98 µM; 740 tested, 4% active; AID 1563; in the data active = activation above about 21%
Target sequence (P21453 whole entry, looked up): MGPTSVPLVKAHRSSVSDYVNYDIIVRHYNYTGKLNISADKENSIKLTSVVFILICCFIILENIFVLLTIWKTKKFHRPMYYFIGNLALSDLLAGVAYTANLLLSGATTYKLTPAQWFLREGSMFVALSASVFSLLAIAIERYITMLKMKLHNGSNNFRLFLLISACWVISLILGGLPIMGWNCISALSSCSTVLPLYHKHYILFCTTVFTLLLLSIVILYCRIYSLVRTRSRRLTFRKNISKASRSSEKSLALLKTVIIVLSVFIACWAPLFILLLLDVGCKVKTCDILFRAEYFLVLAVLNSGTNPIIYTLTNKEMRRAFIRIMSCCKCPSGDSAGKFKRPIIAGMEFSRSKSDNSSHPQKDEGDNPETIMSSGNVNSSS
Large screens that a line does not name were inactive (follow-up assays come after a bar, where shown).

Cc1ccc(Cn2nc(C)c(NC(=O)c3cc(-c4ccc5c(c4)OCO5)on3)c2C)cc1	S1P4 agonist 19 | S1P4 agonist cf inactive | S1P1 ag inactive
CCCn1c(SCC(=O)NCC2CCCO2)nc2c1c(=O)n(C)c(=O)n2C (configuration not stated)	S1P4 agonist 34 | S1P4 agonist cf inactive | S1P1 ag inactive
O=S(=O)(c1ccccc1)c1ccc(C(F)(F)F)cn1	S1P4 agonist 35 | S1P4 agonist cf inactive | S1P1 ag inactive
COc1ccc(C2CC(c3cccs3)=NN2C(=S)Nc2ccccc2)cc1OC (configuration not stated)	none
Cc1ccsc1C(=O)N1CCCC(CO)(Cc2ccccc2F)C1 (configuration not stated)	none (no result: S1P4 agonist, S1P3 antagonist, p97 inhibitor, Redox H2O2 prof, S1P4 antag)
Cc1cc(C)c2c(=O)[nH]c(SCC(=O)NCCc3ccccc3)nc2n1	S1P4 agonist 12 (no result: S1P3 antagonist) | S1P4 agonist cf inactive | S1P1 ag inactive
CCC(CC)c1nnc(NC(=O)c2ccc(N3CCCC3=O)cc2)s1	none (no result: S1P3 antagonist)
CC1CCCCN1C(=O)CNCc1ccc(F)cc1 (configuration not stated)	none (no result: S1P4 agonist, S1P3 antagonist, p97 inhibitor, Redox H2O2 prof, S1P4 antag)
Cc1cc(C(=O)NCc2cccnc2)no1	S1P4 agonist 11 | S1P4 agonist cf inactive | S1P1 ag inactive
Cc1cc(C(=O)CN2C(=O)C(=O)N(Cc3ccccc3)C2=O)c(C)n1-c1ccccc1F	S1P4 agonist 13 | S1P4 agonist cf inactive | S1P1 ag inactive
CCCC(=O)NCc1nc2ccccc2n1CC(=O)c1ccccc1	none (no result: S1P4 agonist, S1P3 antagonist, p97 inhibitor, Redox H2O2 prof, S1P4 antag)
CNCc1c(C)nn(-c2ccccc2)c1C	S1P4 agonist 34 | S1P4 agonist cf inactive | S1P1 ag inactive
CCc1nc(N)c(C#N)c(-c2cccc3ccccc23)c1C	S1P4 agonist 16 (no result: S1P3 antagonist) | S1P4 agonist cf inactive | S1P1 ag inactive
O=C(NCCC(=O)N1CCC2(CC1)NCCc1[nH]cnc12)c1cccc(Br)c1	none (no result: S1P4 agonist, S1P3 antagonist, p97 inhibitor, Redox H2O2 prof, S1P4 antag)
NC(=S)c1cc2ccc(O)cc2oc1=O	S1P4 agonist 67 (no result: S1P3 antagonist) | S1P4 agonist cf 17 | S1P1 ag inactive
O=S(=O)(NC1CCCCC1Nc1ccccc1)c1ccccc1 (configuration not stated)	S1P4 agonist 16 | S1P4 agonist cf inactive | S1P1 ag inactive
CC12CCC(C(=O)N/N=C/c3ccc(O)cc3)(OC1=O)C2(C)C (configuration not stated)	none (no result: Redox H2O2 prof)
C#Cc1cccc(-n2nnc(C(C)=O)c2C)c1	S1P4 agonist 68 (no result: Redox H2O2 prof) | S1P4 agonist cf inactive | S1P1 ag inactive
CC(C)(C)CC(C)(C)c1ccc(O)c(CN2CCN(CCC#N)CC2)c1	none (no result: S1P3 antagonist)
O=C1CC(/C=C/c2ccncc2)=Nc2ccccc2N1	none
CC1CCCCN1C(=O)COc1ccccc1F (configuration not stated)	S1P4 agonist 13 | S1P4 agonist cf inactive | S1P1 ag inactive
COc1ccccc1Nc1ccc(N)cc1	S1P4 agonist 13 | S1P4 agonist cf inactive | S1P1 ag inactive
O=C1OC(Nc2ncccn2)c2ccccc21 (configuration not stated)	none (no result: S1P3 antagonist)
O=c1cc(CSc2nc(NCc3ccccc3)c3ccccc3n2)nc2ccc(Cl)cn12	S1P4 agonist 28 | S1P4 agonist cf inactive | S1P1 ag inactive
CSc1ncccc1C(=O)OCC(=O)Nc1ccc(S(=O)(=O)N2CCCC2)cc1	S1P4 agonist 58 | S1P4 agonist cf inactive | S1P1 ag inactive
COc1ccc2cc(OC)c(C(=O)N3CCOCC3)cc2c1	S1P4 agonist 14 | S1P4 agonist cf inactive | S1P1 ag inactive
CCCCC(=O)OCc1nc(N)nc(Nc2ccccc2C)n1	none
CC(=O)c1cccc(NC(=O)CSc2ccc(-c3ccco3)nn2)c1	none (no result: S1P4 agonist, S1P3 antagonist, p97 inhibitor, Redox H2O2 prof, S1P4 antag)
O=S(=O)(c1ccc(Oc2ccc(S(=O)(=O)N(CCO)CCO)cc2)cc1)N(CCO)CCO	none
CCc1ccc(/C=C2\Oc3ccc(C(=O)OC)cc3C2=O)cc1	none
O=C(COC(=O)c1ccccc1O)Nc1ccc(S(=O)(=O)N2CCCCC2)cc1	none
COc1cc(CNCCO)cc(Cl)c1OCc1ccccc1Cl	S1P4 agonist 11 | S1P4 agonist cf inactive | S1P1 ag inactive
O=C(N/N=C/C=C/c1ccc([N+](=O)[O-])cc1)C1COc2ccccc2O1 (configuration not stated)	none
O=C(Nc1nnc(C2CC2)s1)c1ccc(S(=O)(=O)c2ccccc2)cc1	S1P4 agonist 14 (no result: S1P3 antagonist) | S1P4 agonist cf inactive | S1P1 ag inactive
CS(=O)(=O)N1N=C(c2ccco2)CC1c1ccccc1Cl (configuration not stated)	none (no result: Redox H2O2 prof)
O=C(c1ccccc1)N1CCN(C(=O)c2nn3c(C(F)(F)F)cc(-c4ccccc4)nc3c2Br)CC1	none (no result: S1P4 agonist, S1P3 antagonist, p97 inhibitor, Redox H2O2 prof, S1P4 antag)
O=C1NC(c2ccco2)Nc2sc3c(c21)CCN(Cc1ccccc1)C3 (configuration not stated)	S1P4 agonist 15 | S1P4 agonist cf inactive | S1P1 ag inactive
COc1ccccc1C1(O)CCN(CC(=O)Nc2nc(-c3ccccc3)cs2)CC1	S1P4 agonist 21 | S1P4 agonist cf inactive | S1P1 ag inactive
Cc1ccccc1-n1c(N)c(C(=O)Nc2ccc(F)cc2)sc1=S	none
O=C(CN1CCN(c2ccccc2O)CC1)Nc1ccc2c(c1)CCC2	S1P4 agonist 13 | S1P4 agonist cf inactive | S1P1 ag inactive
COc1ccccc1C(c1nnnn1C(C)(C)C)N1CCN(C(=O)c2ccco2)CC1 (configuration not stated)	none
CC1CCCC(NC(=O)CSc2ccc(F)cc2)C1C (configuration not stated)	none
COc1ccccc1C1CC(c2ccco2)=NN1S(C)(=O)=O (configuration not stated)	S1P4 agonist 30 | S1P4 agonist cf inactive | S1P1 ag inactive
COc1ccc(NC(=O)C2CC(=O)NC(Nc3cccc(C)c3)=N2)cc1 (configuration not stated)	none
O=C(O)/C=C/c1ccc(-n2ccnc2)cc1	none (no result: Redox H2O2 prof)
O=C(COC(=O)/C=C/c1cccs1)Nc1ccc2ccccc2c1	none
COc1ccc(C(=O)NCC(=O)OCC(=O)Nc2c(C)n(C)n(-c3ccccc3)c2=O)cc1	S1P4 agonist 104 (no result: S1P3 antagonist) | S1P4 agonist cf inactive | S1P1 ag inactive
Cc1cc(C(=O)Nn2c(-c3ccc(Br)cc3)nc3ccccc3c2=O)ccc1[N+](=O)[O-]	none
CCCCc1nnc(NC(=O)c2ccc3[nH]c(=O)c(=O)[nH]c3c2)s1	none (no result: S1P4 agonist, S1P3 antagonist, p97 inhibitor, Redox H2O2 prof, S1P4 antag)
O=C(NCc1ccccc1)N[C@@H](Cc1c[nH]c2ccccc12)C(=O)O	S1P4 agonist 14 | S1P4 agonist cf inactive | S1P1 ag inactive
